p97 ATPase inh – human p97 ATPase inhibition | inhibition, % at 8 µM | P55072 | recombinant p97 ATPase, Kinase-Glo ATP luminescence, 3 h | AID 1481 | 220,000 compounds, 0.42% hits; in the data active = inhibition above about 15%;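 also: 0% = DMSO vehicle and 100% = wells lacking enzyme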
Target sequence (P55072 whole entry, looked up): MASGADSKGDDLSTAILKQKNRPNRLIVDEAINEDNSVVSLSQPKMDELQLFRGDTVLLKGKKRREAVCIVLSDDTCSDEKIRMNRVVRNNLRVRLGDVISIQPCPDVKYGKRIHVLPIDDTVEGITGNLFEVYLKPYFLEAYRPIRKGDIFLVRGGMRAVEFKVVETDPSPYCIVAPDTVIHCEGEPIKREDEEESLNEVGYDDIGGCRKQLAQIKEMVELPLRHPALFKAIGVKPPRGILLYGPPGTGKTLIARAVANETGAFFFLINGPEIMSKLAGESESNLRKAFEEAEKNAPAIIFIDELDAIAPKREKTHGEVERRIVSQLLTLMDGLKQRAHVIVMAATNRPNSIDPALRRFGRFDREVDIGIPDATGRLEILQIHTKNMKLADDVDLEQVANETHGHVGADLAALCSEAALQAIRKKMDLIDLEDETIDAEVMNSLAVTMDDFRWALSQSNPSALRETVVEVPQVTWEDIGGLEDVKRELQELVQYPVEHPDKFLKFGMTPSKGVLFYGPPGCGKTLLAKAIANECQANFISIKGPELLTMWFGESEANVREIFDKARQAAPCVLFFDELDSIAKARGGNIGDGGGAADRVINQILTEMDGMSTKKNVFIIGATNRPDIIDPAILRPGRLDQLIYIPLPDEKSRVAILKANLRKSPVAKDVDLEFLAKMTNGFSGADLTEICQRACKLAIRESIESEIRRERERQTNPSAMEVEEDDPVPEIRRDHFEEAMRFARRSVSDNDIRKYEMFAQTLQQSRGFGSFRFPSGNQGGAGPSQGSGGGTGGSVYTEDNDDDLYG
Hck Nef HTS – human Hck-Nef kinase inhibition; P08631; Recombinant Hck-YEEI plus Nef, Z-Lyte FRET kinase assay; inhibition, % at 20 µM; 220,000 compounds, 0.68% hits; AID 463187;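 active = Hck-Nef kinase inhibition above about 50%, limit read from the data; inactive = inhibition below that limit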;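 also: 0% = DMSO with Hck plus Nef and 100% = Hck alone without Nef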
LYPLA1 inh – counter-screen for PME1 inhibitors: inhibitors of human LYPLA1; O75608; recombinant LYPLA1, FP-Rh probe fluorescence polarization; inhibition, % at 5.9 µM; 320,000 compounds, 0.16% hits; AID 2174;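 active = inhibition above the mean of all tested compounds plus 3 SD, set per campaign, cut at about 14% in these data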;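 also: inhibitors block serine hydrolase probe labeling of LYPLA1 so polarization falls; 0% = enzyme with DMSO and 100% = wells lacking LYPLA1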
PREPL inhibitor – inhibits the human prolyl oligopeptidase-like enzyme | Q4J6C6 | recombinant PREPL, fluorescence polarization activity-based probe | inhibition, % at 5.96 µM | 320,000 compounds, 0.68% hits | AID 2751; in the data active = inhibition above about 43%;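 also: 0% = enzyme with DMSO and 100% = wells lacking enzyme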
Rin1-Abl PPI inh – human Rin1-Abl interaction inhibition; P00519+Q13671; TR-FRET Rin1/Abl binding, biochemical; inhibition, % at 7.35 µM; 360,000 compounds, 0.4% hits; AID 588664; in the data active = inhibition above about 5%, passing the limit was not always enough
LYPLA2 counter – counter-screen for PME1 inhibitors: inhibitors of human LYPLA2; O95372; recombinant LYPLA2, FP-Rh probe fluorescence polarization; inhibition, % at 5.9 µM; 320,000 compounds, 0.38% hits;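 active = inhibition above the screen-wide mean plus 3 SD, limit set per campaign, cut at about 26% in these data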;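 also: 0% = LYPLA2 with DMSO and 100% = wells lacking LYPLA2 enzyme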
p97 confirm – human p97 ATPase inhibition, confirmation | inhibition, % at 8 µM | recombinant p97 ATPase, Kinase-Glo ATP luminescence | shares compounds with p97 ATPase inh | AID 1517 | 760 compounds, 44% hits;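 active = percent inhibition of p97 ATPase above a set limit, the primary screen's mean plus 3 SD, cut at about 15% in these data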;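 also: 0% = DMSO wells and 100% = wells lacking p97 protein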
LYPLA1 conf – counter-screen for PME1 inhibitors: confirmation of human LYPLA1 inhibitors; inhibition, % at 5.9 µM; recombinant LYPLA1, FP-Rh probe fluorescence polarization; shares compounds with LYPLA1 inh; 480 compounds, 69% hits;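 active = mean inhibition across replicates above the hit cutoff set in the primary screen, cut at about 15% in these data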;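 also: loss of FP-Rh probe labeling of LYPLA1 seen as lower polarization; 0% = LYPLA1 with DMSO and 100% = wells lacking LYPLA1 enzyme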
LYPLA2 conf – LYPLA2 (human) inhibition, confirmation counter-screen. inhibition, % at 5.9 µM. recombinant LYPLA2, FP-Rh probe fluorescence polarization. 1,100 compounds, 72% hits. shares compounds with LYPLA2 counter. AID 2232;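 active = mean inhibition across replicates above the hit cutoff set in the primary screen, cut at about 26% in these data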;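 also: blocked labeling of the enzyme by serine hydrolase FP-Rh probe lowers polarization; 0% = enzyme with DMSO and 100% = wells lacking LYPLA2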
PREPL confirm – human PREPL inhibition, confirmation | inhibition, % at 5.96 µM | recombinant PREPL, fluorescence polarization activity probe | shares compounds with PREPL inhibitor | 2,000 compounds, 67% hits | AID 2803; in the data active = inhibition above about 43%;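 also: 0% = protein with DMSO and 100% = wells lacking protein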
Rin1 Abl conf – confirmation of inhibitors of human Rin1-Abl interaction | 1,300 compounds, 49% hits | AID 602124 | inhibition, % at 7.35 µM | shares compounds with Rin1-Abl PPI inh | TR-FRET Rin1-Abl binding, purified proteins
GFP quench – quenches GFP fluorescence, counter-screen for Rin1-Abl inhibitors. shares compounds with Rin1-Abl PPI inh. inhibitors/quenchers counterscreen. inhibition, % at 6.75 µM. 1,300 compounds, 8.5% hits;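 also: ABL1-eGFP fusion protein alone without its partner RIN1-SBP; 0% = protein with vehicle and 100% = wells lacking protein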
GFP quench DR – GFP fluorescence interference dose response. AID 602182. GFP fluorescence interference/quenching counterscreen. shares compounds with Rin1-Abl PPI inh. 230 tested, under 10 active. IC50, µM; call rule not given here;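 also: ABL1-eGFP fusion protein alone without its RIN1 binding partner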
The depositor's hits bear a star; . = no result given. In the library only some 1.7% were active in any assay of this set; here they are far more common. Rule as the data show it, unless noted: active = inhibition above about 6.5%; inactive = the rest.

SMILES	p97 ATPase inh	Hck Nef HTS	LYPLA1 inh	PREPL inhibitor	Rin1-Abl PPI inh	LYPLA2 counter	PREPL confirm	others
CCC(=NCCc1c[nH]c2ccccc12)c1c(O)n(-c2ccc(C)cc2)c(=O)[nH]c1=O	2	3	-3	44*	3	-4	46*
CC(=NCCc1c[nH]c2ccccc12)c1c(O)n(Cc2ccccc2)c(=O)[nH]c1=O	-2	1	-2	43*	-1	31*	42	LYPLA2 conf=27*
CCn1nc(/C=C/c2ccccc2)nc2c(=O)n(C)c(=O)nc1-2	34*	17	.	.	26*	.	.	p97 confirm=37*;Rin1 Abl conf=40*;GFP quench=2;GFP quench DR=>68
Cc1ccc(Cn2nnnc2CN2CCC(n3nnc4cc(C)ccc43)CC2)cc1	1	2	-1	-5	1	27*	.	LYPLA2 conf=24
NP(=O)(OCCCCc1ccccc1)Oc1ccccc1Cl (centres undefined)	.	.	19*	16	0	25	.	LYPLA1 conf=9
CCOc1cc(/C=C2/C(=O)NC(=O)N(c3ccc(CC)cc3)C2=O)ccc1OC(=O)c1cccs1	7	1	1	48*	2	0	52*
CS(=O)(=O)c1ccc(C2=C(CNC(=O)c3cccnc3)[C@H]3CC[C@@H](C2)N3Cc2ccco2)cc1	.	.	.	.	-6	.	.
CC(C)Cc1[nH]c(=O)c(C#N)c2c1CCC2	2	-5	5	75*	2	2	66*
O=C(O)COc1cc(Cl)c(Cl)cc1Cl	.	.	.	.	-1	.	.
Brc1ccc2c(c1)CN(CC1CCCCC1)Cc1cnnn1-2	.	.	.	.	4	.	.
OC(c1ccccc1)(c1ccc(Cl)cc1)C1CN2CCC1CC2 (centres undefined)	16*	-4	5	13	2	10	.	p97 confirm=10
O=C(O)c1cccc2c1NC(C(=O)O)C1CC(Sc3ccccc3[N+](=O)[O-])C(Cl)C21 (centres undefined)	11	13	12	33	11*	29*	.	LYPLA2 conf=12;Rin1 Abl conf=5;GFP quench=20*
C[C@@H]1CN([C@H](C)CO)C(=O)CCCn2cc(nn2)CO[C@H]1CN(C)C(=O)Oc1ccc2ccccc2c1	.	.	.	.	-3	.	.
CC(C)C1CN1CC(O)Cn1ccnc1[N+](=O)[O-] (centres undefined)	.	.	.	.	2	.	.
O=C(O)CCn1cc(C=C2C(=O)NC(=S)NC2=O)c(-c2cc3ccccc3oc2=O)n1	3	48	.	.	1	.	.
CC(=NNC(=S)N1CC2CCC(CC2)C1)c1nccs1	.	.	.	.	2	.	.
CC(=O)OC1C(O)C(C)OC(OC2C(OC(=O)C3CCC4C(C3)OC3(CC(OC(=O)/C=C/c5ccccc5)C(C)CO3)C43CO3)OC(C)C(O)C2OC(C)=O)C1O (centres undefined)	.	.	.	.	4	.	.
COc1ccc2c(c1)c(C(=O)CN1CCC3(CC1)OCCO3)c(C)n2Cc1ccccc1	-6	-1	-2	58*	-1	2	49*
Cc1cccn2c(=O)c3cc(C(=O)N4CCC5(CC4)OCCO5)n(C)c3nc12	-2	54*	0	-4	0	-3	.
CCN(CC)C(=O)c1ccc(NC(=O)COc2ccc(-c3nn(C)c(=O)c4ccccc34)cc2)cc1	.	.	13	4	0	32*	.	LYPLA2 conf=31*
Cc1cc(C)c(NC2=NCCS2)cc1C	.	.	.	.	2	.	.
COC(=O)C1=C(c2cccc(OCc3ccccc3)c2)C[C@@H]2CC[C@H]1N2C(=O)NCCCOC(C)C	.	.	-1	46*	4	1	34
CN(C)[C@@H]1C(=O)C(C(N)=O)=C(O)[C@@]2(O)C(=O)C3=C(O)c4c(O)cccc4[C@@](C)(O)[C@H]3[C@H](O)[C@@H]12	19*	9	-3	21	16*	4	.	p97 confirm=40*;Rin1 Abl conf=2;GFP quench=7
COc1ccc2c(c1)[nH]c1c(C)nccc12	.	.	-2	-6	-1	5	.
CN1C[C@H](CO)C=C2c3cccc4[nH]cc(c34)C[C@H]21	2	1	1	42	-12	-2	.
SMILES	p97 ATPase inh	Hck Nef HTS	LYPLA1 inh	PREPL inhibitor	Rin1-Abl PPI inh	LYPLA2 counter	PREPL confirm	others
O=C1NC(=O)N(c2ccccc2)C(=O)/C1=C/c1ccoc1	3	18	2	-6	7	0	.
CCCNC(=O)N1[C@H]2CC[C@@H]1C(C(=O)OC)=C(c1ccc3ccccc3c1)C2	.	.	2	5	-1	0	.
Fc1ccc(C[n+]2c(-c3ccccc3)cc(-c3ccccc3)cc2-c2ccccc2)cc1	.	.	0	42	.	7	.
O=[N+]([O-])c1ccc(C2C3C(c4ccccc4)=NC4(CCCC4)N32)cc1 (centres undefined)	-6	1	6	14	-2	17	.
Nc1c(C(=O)NCc2ccco2)c2nc3ccccc3nc2n1Cc1ccccc1	3	24	-3	8	4	-3	.
N#Cc1c(N2CCNCC2)nc(-c2ccco2)c2c1CCCC2	3	67*	-1	12	-5	-10	.
Oc1c(Cl)c(Cl)c(Cl)c(Cl)c1Cl	.	.	9	2	1	28*	.	LYPLA2 conf=34*
COc1ccc2c3c([nH]c2c1)C(C)=NCC3	8	-13	-4	71*	-3	-8	33
COc1ccc(N2C(=O)NC(=O)/C(=C/c3ccc([N+](=O)[O-])s3)C2=O)cc1	10	19	-9	14	1	-9	.
CCCCn1c(N)c(C(=O)OCCOC)c2nc3ccccc3nc21	-2	66*	2	6	-6	0	.
C1=NCCc2c1[nH]c1ccccc21	.	.	1	22	-3	-8	.
CS(=O)(=O)c1ccc(C2=C(CNC(=O)c3ccncc3)[C@H]3CC[C@@H](C2)N3Cc2ccccc2)cc1	.	.	.	.	0	.	.
C[C@@H]1CN([C@@H](C)CO)C(=O)CCCn2nncc2CO[C@@H]1CN(C)C(=O)Oc1cccc2ccccc12	.	.	.	.	0	.	.
O=[N+]([O-])c1ccccc1-c1cc(-c2ccccc2)cc(-c2ccccc2)[n+]1Cc1ccccc1Cl	.	.	2	51*	.	3	49*
